Experimental findings from PubChem BioAssay (NCATS) are described below.

This is one part of the list. Records with an inconclusive call do not appear. The source made the active and inactive calls. Calls follow the shape of the dose curve; as a rule, active = well fitted inhibition curve with a large enough effect; inconclusive = small, poorly fitted or top-dose-only effect; inactive = flat fitted curve, though single readings scatter.

The target in the test is Fructose-bisphosphate aldolase A (Oryctolagus cuniculus) (UniProt P00883). Put plainly: qHTS Assay for Inhibitors of Fructose-1,6-bisphosphate Aldolase from Giardia Lamblia: Rabbit FBPA Selectivity (AID 2794). Also: nearly all actives have a fitted effect of over 60% in size. As to conditions: Rabbit muscle FBPA enzyme inhibition, selectivity counter-screen; series mostly up to 57.5 µM. An excerpt: NIH Chemical Genomics Center [NCGC]
Fructose-bisphosphate aldolase A (Oryctolagus cuniculus), sequence (P00883 whole entry, looked up): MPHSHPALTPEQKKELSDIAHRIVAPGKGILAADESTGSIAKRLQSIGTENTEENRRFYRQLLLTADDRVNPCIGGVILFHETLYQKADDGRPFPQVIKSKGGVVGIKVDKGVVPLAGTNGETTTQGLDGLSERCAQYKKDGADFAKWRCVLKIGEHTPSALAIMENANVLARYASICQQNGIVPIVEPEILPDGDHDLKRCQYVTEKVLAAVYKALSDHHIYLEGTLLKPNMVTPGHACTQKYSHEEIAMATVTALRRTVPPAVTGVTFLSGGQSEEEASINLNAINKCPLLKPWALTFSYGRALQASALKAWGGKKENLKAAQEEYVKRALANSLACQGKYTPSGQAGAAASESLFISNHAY
NIH Molecular Libraries Probe Production centers Network [MLPCN]
Assay Provider: Osnat Herzberg, University of Maryland
The objective of this project is to obtain compounds that inhibit Giardia lamblia growth. G. lamblia is a human pathogen which afflicts impoverished nations; it is the most common cause of outbreaks of diarrhea in the United States. During the course of our study of potential drug targets in Giardia, we have identified the Class II (Zn2+ functions in electrophilic catalysis) fructose-1,6-bisphosphate aldolase (FBPA) as an excellent candidate for drug targeting. FBPA is a key glycolytic pathway enzyme, essential for G. lamblia survival. The human FBPA belongs to the Class I aldolases, which have a different substrate binding site structure and a radically different catalytic mechanism (employing a lysine-Schiff base intermediate). Therefore, affinity-based or mechanism-based inhibitors of the Giardia FBPA are expected not to interfere with the catalytic function of the human FBPA.
A glyceraldehyde-3-phosphate dehydrogenase/triose phosphate isomerase/NAD/arsenate coupled assay was adapted to the 1536-well HTP format for use in the primary screen. This was done by coupling it to a diaphorase/resazurin/resorufin reaction that can be monitored by fluorescence (excitation, 544 nm; emission, 590 nm). Compounds identified in this screen will be further evaluated by coupling the glycerol-3-phosphate/triose phosphate isomerase/NADH assay to a phenazine methosulfate/tetranitroblue tetrazolium color reaction. False positives due to the dehydrogenases and diaphorase inhibition will be eliminated, and selectivity assay will triage inhibitors of mammalian triose phosphate isomerase and the Class I FBPA. G. lamblia FBPA inhibitors identified by the in vitro analyses will be examined for growth inhibition of Giardia trophozoites, and for cytotoxicity in human cells.
This assay addresses whether hits in the primary screen are selective for […] FBPA, by using rabbit FBPA enzyme in the protocol.
Step,Parameter,Value,Description
1,Coupling enzyme reagent,2 uL,glyceraldehyde-3-phosphate
2,Compound,23 nL,3.68 nM-57.5 uM final concentration
3,Time,10 min,RT Incubation
4,Substrate/detection Reagent,2 uL,Substrate + enzyme coupling system + AmpLite Red kit
5,Time,20 min,RT Incubation
6,Detector,525 nm/598 nm (Fluorescence),ViewLux Fluorescence Read (Read 1)
1,Medium-binding black solid-bottom Kalypsys plates. FRD or Kalypsys dispenser.
2,Compound Library (10 mM ,1:5 dilution). Pin-transferred for a [final] range of 3.68 nM-57.5 uM.
4,FRD or Kalypsys dispenser, 2 uL of reaction mixture. Bottle kept at 4C and covered in foil to protect from light.
6,ViewLux Protocol 1194; Excitation filter wheel A (525/20 Pol; BODIPY TMR FP), Emission filter wheel B (598/25 S; BODIPY TMR FP S).
Keywords: Fructose-bisphosphate aldolase, FBPA , Giardia lamblia , Giardia, HTS, Inhibitors
(In general: Quantitative high-throughput screening tests each substance at several concentrations.)
Take `Cn1c(=O)[nH]c(=O)c2c1[nH]c(=S)n2Cc1ccccc1`: the compound was called inactive.

As for `C=CCc1cc(C)ccc1OCCCn1ccnc1`, the compound was called inactive.

In the case of `Cc1ccc(S(=O)(=O)NNC(=S)NC(C)(C)C)cc1`, the outcome was inactive.

Turning to `Cn1nnc(NC(=S)NC(=O)c2ccccc2)n1`, the outcome was inactive.

On to `O=C(CN1CCN(Cc2ccccc2)CC1)Nc1ccc(F)c(F)c1`, for which the call was inactive.

On to `COc1ccc(Cl)cc1C(=O)NNC(=O)c1nc2nc(C)cc(C)n2n1`, for which the result was inactive.

In the case of `Cc1cnc(NC(=O)c2ccccn2)s1`, the outcome was inactive.

Turning to `Cc1csc(NC(=O)CN2CCCCCC2)n1`, the call was inactive.

On to `COc1cc(CN2CCN(Cc3ccc(C)cc3)CC2)c([N+](=O)[O-])cc1OC`, for which the compound was called inactive.

As for `Cc1nnc(N/N=C/c2ccccn2)[nH]c1=O`, the result was inactive.

For the compound `O=C(Nc1nnc(-c2ccco2)o1)c1ccc(S(=O)(=O)N2CCOCC2)cc1`, the result was inactive.

As for `Cc1ccc(OCCCCc2c(C)n[nH]c2C)cc1`, the result was inactive.

For the compound `CN1C(=O)/C(=C\c2ccc(-c3ccccc3)o2)SC1=S`, the call was inactive.

On to `COc1ccc(OC)c(Nc2nc(-c3ccc(O)c(O)c3)cs2)c1`, for which the compound was classed as inactive.

For `CCN1CCc2c(C#N)c(NCc3ccccc3)nc(NCCO)c2C1`, the result was inactive.

`Cc1nnc(SCC2=C(C(=O)O)N3C(=O)C(NC(=O)Cn4nc(C)c(Cl)c4C)C3SC2)s1` (stereo not given): the compound was called inactive.

Consider `CN1CCCc2cc(C#N)c(=O)[nH]c21`, for which the outcome was inactive.

`CCc1ccc2c(c1)C1(NN=C(c3ccccc3)S1)C(=O)N2` (stereo not given): the result was inactive.

Take `C=CCNC(=S)/N=c1/ccccn1Cc1ccccc1`: the outcome was inactive.

For `Cc1nc2ccc(NC(=S)N3CCC(C)CC3)cc2nc1C`, the result was inactive.

With `CN1CCN(CCCCOc2ccccc2-c2ccccc2)CC1`, the compound was classed as inactive.

As to `O=C(N/N=C/c1ccccn1)c1cccnc1`, the outcome was inactive.

Take `CCN(CC(=O)NC(=O)NCc1ccccc1)Cc1nc2ccccc2c(=O)[nH]1`: the compound was classed as inactive.

In the case of `O=[N+]([O-])c1cc([N+](=O)[O-])c2cccnc2c1O`, the call was inactive.

Take `CC1CCCN(S(=O)(=O)c2ccc(C(=O)Nc3nnc(-c4ccncc4)o3)cc2)C1` (stereo not given): the outcome was inactive.

Turning to `CC(C)(c1ccccc1)c1ccc(OCCN2CCCC2)cc1`, the result was inactive.

As to `O=c1nc(N/N=C/c2ccco2)cn[nH]1`, the compound was classed as inactive.

In the case of `O=S(=O)(c1ccc(NC(=S)NN=C(C2CC2)C2CC2)cc1)N1CCOCC1`, the compound was called inactive.

Turning to `CNC(=S)N/N=C/c1ccc(N2CCOCC2)s1`, the outcome was inactive.

`O=C(NC(=S)Nc1ncccn1)c1ccccc1Br`: the call was inactive.

Regarding `COc1ccccc1CN1CCN(Cc2cc(OC)c(OC)cc2OC)CC1`, the outcome was inactive.

Turning to `COC(=O)CC1=NN(c2nc(C)cc(C)n2)C(=O)C1`, the compound was classed as inactive.

On to `O=C1CCCN1CCCNC(=S)Nc1ccc(F)c(Cl)c1`, for which the compound was classed as inactive.

Take `COCCN(C(=S)Nc1ccccc1OC)C1CCN(C(C)C)CC1`: the call was inactive.

With `O=C(CSc1cccc[n+]1[O-])c1ccc(-c2ccccc2)cc1`, the compound was called inactive.

Take `O=[N+]([O-])c1ccc2nc(-c3ccccn3)[nH]c2c1`: the outcome was inactive.

With `O=C(Nc1ccccc1Cl)O/N=C(/c1ccccc1)c1ccccn1`, the compound was called inactive.

Regarding `CCS(=O)(=O)c1cc([N+](=O)[O-])c(Sc2ccccc2N)s1`, the compound was classed as inactive.

With `C/C(=N\NC(N)=S)c1cccnc1`, the call was inactive.

As for `Cc1cccc(C)c1OCCN1CCOCC1`, the outcome was inactive.
